Screening data deposited in PubChem BioAssay by National Center for Advancing Translational Sciences (NCATS).
A selection: hits, their analogues and other compounds. The true share with any hit is near 19%.
IL1B secr inh: inflammasome signaling inhibition, IL-1 beta readout. THP-1 LPS/ATP IL-1B secretion, AlphaLISA, 16 h; stronger effect = lower value. hit rate 4.7% among 360,000. activity change, % at 57.5 µM; in the data active means activity change below about -50%; inconclusive means mostly about -30% to -49%; further: on the % scale 0 is the no-effect control and ±100 the full control effect
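THP-1 cells pretreated 1 hr with compounds (up to 57.5 uM final), then stimulated with LPS (250 ng/mL final) plus ATP (1.25 mM final); secreted IL-1B measured by AlphaLISA after 16 hr, decreased signal indicating inhibition.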
DT40 TDP1 CPT: growth inhibition of DT40 Tdp1-/-;hTDP1 cells with camptothecin (screen for TDP1 inhibitors); chicken DT40 Tdp1-/-;hTDP1 cells + 20 nM CPT, ATP luminescence, 48 h; hit rate 12% among 420,000; Potency, µM (highest dose often 46.2 µM), without a hit: at the top dose activity change, negative = growth inhibition, actives largely listed as inhibitors; further: potency means the concentration at half of the fitted maximal effect; on the % scale 0 is the no-effect control and ±100 the full control effect; nearly all actives have a fitted effect of over 55% in size
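Chicken DT40 Tdp1-/- cells stably complemented with human TDP1 were seeded at 400 cells/well in medium containing 20 nM camptothecin, exposed to pin-transferred compounds, and grown at 37 °C for at least 48 hr. Viability was read as ATP luminescence.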
BCR signal inh: inhibitors of chronic active B-cell receptor signaling | ABC-DLBCL IkBa-CBG/CBR reporter, luminescence ratio, 4 h | Potency, µM (titrated, usually from 46.1 µM), without a hit: at the highest dose activity change, negative = inhibition, most hits filed as inhibitors | hit rate 0.05% among 340,000 | AID 493014; active means well fitted inhibition curve with a large enough effect in the signal ratio, with a control signal flat, not every such curve was filed as active; inconclusive means small, poorly fitted or top-dose-only effect, or effect the other way, or a change in a side signal; the % refers to the signal ratio;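 further: potency means the concentration at half of the fitted maximal effect; plate controls were basal doxycycline-induced cells for no effect and cells given 10 µM MG132 for full effect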
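TMD8 ABC-DLBCL cells carrying doxycycline-inducible green luciferase fused to IkappaBalpha plus unfused red luciferase were exposed to compounds (up to 46 uM) for 4 hrs at 37C. Activity came from the overlap-corrected green/red luminescence ratio.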
SW480 rerep: induces DNA re-replication in SW480 colon adenocarcinoma cells; SW480 DNA re-replication, Hoechst DNA content imaging, 48 h; Potency, µM (top dose mostly 46.1 µM), for the others: at the top dose re-replication activation, actives largely listed as activators; hit rate 1.8% among 340,000; further: potency means the concentration at half of the fitted maximal effect; % of control where 0% means no effect; nearly all actives have a fitted effect of over 55% in size
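DNA re-replication was detected as more nuclei of elevated Hoechst intensity after 48 hr exposure to compound (23 nL pinned per well of 250 cells).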
MCF10A rereplic: induces DNA re-replication in MCF 10a normal breast cells; MCF 10A DNA re-replication, Hoechst nuclear intensity, 48 h; Potency, µM (doses to about 46.1 µM), without a hit: at the highest dose activity, positive = re-replication, most hits filed as activators; hit rate 2.9% among 350,000; AID 624296; further: potency means the concentration at half of the fitted maximal effect; % of control where 0% means no effect; nearly all actives have a fitted effect of over 50% in size
TDP1 cell noCPT: qHTS for Inhibitors of human tyrosyl-DNA phosphodiesterase 1 (TDP1): qHTS in cells in absence of CPT | DT40 Tdp1-/- hTDP1 cells, no CPT, ATP luminescence, 48 h | Potency, µM (series often up to 46.2 µM), inactives show at the highest dose activity change, negative = growth inhibition, actives largely listed as inhibitors | hit rate 15% among 420,000 | AID 686978, 2013; further: potency means the concentration at half of the fitted maximal effect; on the % scale 0 is the no-effect control and ±100 the full control effect; nearly all actives have a fitted effect of over 55% in size
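DT40 Tdp1-/-;hTDP1 cells, no CPT (DMSO vehicle only), 400 cells/well; compounds pin-transferred; ≥48 hr, 37 °C; CellTiter-Glo 30 min RT dark, luminescence read.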
An asterisk follows results filed as active; ? = inconclusive; · = not tested or not shown; [ ] = dose if it differs, or a comment. Unless noted, the call rests on the fitted dose curve; in most records, active means well fitted curve in the direction sought with a large enough effect; inconclusive means small, poorly fitted or top-dose-only effect, or another doubt; inactive means no such curve, though single readings can be large; an effect the other way counts as inactive or inconclusive.

SMILES	IL1B secr inh	DT40 TDP1 CPT	BCR signal inh	SW480 rerep	MCF10A rereplic	TDP1 cell noCPT
CC(C)(C)OC(=O)Nc1ccccc1-n1nnnc1C(C(=O)c1ccc(F)cc1)N1CCN(c2ccccn2)CC1 (centres undefined)	30	-2%	·	·	·	-26%
CCc1nc(CN2CCOc3ccc(C(O)C4CCCCC4)cc3C2)c(C)[nH]1 (centres undefined)	·	?	·	·	·	18µM*
C[N+]1(CC(=O)OC2CCCCCCCCCCC2)CCCC1	-6	4.1µM*	?	-1%	?	2.6µM*
Cc1cc(C)nc(NS(=O)(=O)c2ccc(NC(=O)COc3ccccc3)cc2)n1	10	37%	?	-2%	12%	-13%
CCOC(=O)c1cc2c(=O)n3cccc(C)c3nc2n(C)c1=N	·	·	14%	·	·	·
Cc1cccc(NC(=O)CCS(=O)(=O)c2ccc3c(c2)n(C)c(=O)c(=O)n3C)c1C	·	1%	·	·	·	2%
CC(C)(C)C(=O)Nc1cc(S(=O)(=O)N2CCCCC2)ccc1N1CCCCC1	0	16µM*	4%	?	8%	23µM*
Cc1cccc(N2CCN(c3nc(C)cc(C)c3C#N)CC2C)c1 (centres undefined)	-22	6%	10%	?	18µM*	?
COC(=O)C[C@H]1c2cc(F)ccc2S(=O)(=O)N1c1ccccc1	24	6%	·	1%	-1%	-15%
CCn1nc(NC(=O)c2ccccn2)c2cc3cccc(C)c3nc21	16	?	1%	?	12µM*	18µM*
CCOc1ccccc1NC(=O)Cn1ccn(Cc2ccc(C)cc2)c(=O)c1=O	·	-7%	·	·	·	-14%
CCOC(=O)/C=C/C(=O)Nc1ccc(S(=O)(=O)N2CCCCCC2)cc1	-88*	?	?	1%	?	?
CCOc1ccc(NC(=O)N2CCC(n3nnc4cc(C)ccc43)CC2)cc1	-15	?	?	15µM*	15%	?
CCOc1ccc(N2C=Nc3ccc(OCC)cc3C2)cc1	-60*	21µM*	-12%	5%	-1%	18µM*
COc1ccc(S(=O)(=O)N2CCOCC2)cc1NC(=O)c1cc2c(s1)CCCC2	14	6%	?	-4%	-3%	2%
O=C(NCc1ccc(N2CCCC2=O)cc1)c1cc(COc2c(F)cccc2F)on1	-13	?	-18%	-5%	0%	?
Cc1cc(N2CCN(C(=O)c3ccco3)CC2)nc(-c2ccccc2)n1	?	?	?	-7%	?	18µM*
C=CCNC1=C(Cl)C(=O)c2ccccc2C1=O	-4	15µM*	0%	?	?	16µM*
CC(=NNC(=S)N1CCCCCC1)c1cccc2cccnc12	-101*	0.016µM*	·	?	6.5µM*	0.021µM*
COc1ccc(C(=O)N2CCN(C(=O)c3cc(OC)c(OC)c(OC)c3)CC2)cc1	0	11%	?	-6%	8%	-4%
O=C(NCc1ccccn1)c1cnn(-c2nccc(-c3cccs3)n2)c1C1CC1	·	19%[9.04 µM]	·	·	·	-6%
COc1ccc(CNc2nc(-c3ccccc3OC)nc3ccccc23)c(OC)c1	·	23µM*	·	·	·	9.2µM*
CC(=O)n1cc([C@@H]2C=C(C(=O)N3CCN(Cc4ccccc4)CC3)O[C@H](OCc3ccc(CO)cc3)C2)c2ccccc21	?	8.2µM*	15%	1%	?	8.2µM*
Cc1ccc(C(C)NC(=S)NCc2ccc(F)cc2)c(C)c1 (centres undefined)	-16	21µM*	?	-4%	18%	16µM*
Cc1nnc(SCC(=O)Nc2ccc(N(C)C)cc2)[nH]c1=O	·	-30%	·	·	·	?
SMILES	IL1B secr inh	DT40 TDP1 CPT	BCR signal inh	SW480 rerep	MCF10A rereplic	TDP1 cell noCPT
CCCCOc1ccc(/C=C/C2=CC(C)(C)NC(=S)N2)cc1OCC	?	?	-12%	46%	?	13µM*
Cc1ccc(-c2cc(C(=O)NCC(c3ccccc3)N(C)C)c3ccccc3n2)o1 (centres undefined)	-28	?	1%	26µM*	?	?
COc1ccc(C(CNC(=O)c2[nH]c(C)c(C(C)=O)c2C)N2CCOCC2)cc1 (centres undefined)	8	-27%	0%	-1%	21%	-16%
Cc1ccc(N=Cc2cccc(O)c2O)c(C)c1	·	20µM*	3%	·	·	?
COc1cccc(-c2cc(C(=O)Nc3cc(Cl)ccc3O)on2)c1	·	-22%	·	·	·	-26%
CN(C)c1ccc(/C=C2\C=Cc3ccccc32)cc1	·	-26%	·	·	·	?
O=C(CSc1nc2ccccc2s1)NNC(=O)Nc1ccc(Cl)c(Cl)c1	11	-12%	?	15%	?	-2%
CCOC(=S)SCC(=O)Nc1nc(-c2ccccc2)cs1	?	2.9µM*	?	?	21µM*	2.6µM*
CCOC(=O)CN1C(=O)C(O)(c2c(C)[nH]c3ccccc23)c2ccccc21 (centres undefined)	28	13%	4%	-1%	12%	12%
CC1(C)S[C@@H]2[C@H](NC(=O)COc3ccccc3)C(=O)N2[C@@H]1C(=O)OCc1cccc2cccnc12	·	12%	·	·	·	-13%
Cc1ccccc1C(=O)OCC(=O)Nc1cccc(S(=O)(=O)N2CCCCC2)c1	21	?	·	·	·	?
CCOC(=O)C1CCCN(C2=NC(=O)/C(=C/c3ccc(O)c(OC)c3)S2)C1 (centres undefined)	8	?	?	-10%	0%	?
Cc1ccc(NC(=O)CCNS(=O)(=O)c2ccccc2)c(C(=O)c2ccccc2)c1	-8	21µM*	-6%	-1%	2%	?
CC1CCN(C(=O)Cn2cc(SCC(=O)Nc3ccccc3)c3ccccc32)CC1	·	-11%	·	·	·	-3%
